From PubChem
This is one part of a sample in which hits are shown more often than they occur.
VCAM1 TNFa pot – potentiators of TNFa-induced VCAM1 expression, primary screen, imaging, HUVEC, TNFa stimulus, immunofluorescence | HUVEC TNFa-stimulated VCAM-1 immunofluorescence, high-content imaging; scaled per plate to unstimulated/TNFa-only wells | activation, % at 2 µM | hit rate 0.19% among 93,000;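 active = activation above the screen mean plus 3 SD, with well images confirming the hit on visual review, cut at about 28% in these data, passing the limit was not always enough; inconclusive = activation above that limit but images do not confirm it; inactive = activation not above that limit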;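 note: signal is the number of cytoplasmic VCAM-1 stained grains per positive cell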
VCAM1 pot conf – potentiators of TNFa-induced VCAM1 expression, confirmation, imaging, HUVEC, triplicate retest; activation, % at 2 µM; 230 tested, under 10 active; HUVEC TNFa-stimulated VCAM-1 immunofluorescence imaging; shares compounds with VCAM1 TNFa pot;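 active = activation above 30% in triplicate retests at 2 µM, then confirmed by visual review of the well images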
Of the large screens only hits and unclear results are named; the others gave an inactive call (follow-up assays come after a bar, where shown).

Cn1c(SCCCC(=O)c2ccc(Br)cc2)nnc1-c1ccncc1	none
Cc1cc(OCC(=O)NCc2nc(-c3ccccc3)no2)c(C)cc1Br	none
C=CCNC(=O)CSc1ccc(Cl)cc1	none
CCCn1c(NC(=O)C2COc3ccccc3O2)nc2ccccc21 (stereo unspecified)	none
Cc1cccc(OCCCCCn2ccnc2)c1	none
CCOC(=O)c1ccc(NC(=O)Cn2nnc(-c3ccccc3)n2)cc1	none
Cc1ccc(Oc2ncccc2/C=N/OCc2ccc(Cl)c(Cl)c2)cc1	none
Cc1nc(SCC#N)c2c(C)c(C)sc2n1	none
CSC1=NCCN1C(=O)COc1ccc2ccccc2c1	VCAM1 TNFa pot 30 | VCAM1 pot conf inactive
O=C(Cc1ccccc1)Nc1cccc(N2CCCC2)c1	none
C=C(C)CSc1nc(N)c2c(C)c(C)sc2n1	none
COc1ccc(OCCOC(=O)c2cccc(-n3cnnn3)c2)cc1	none
CN(C)CCCN1C(=O)C(=O)/C(=C(/O)c2ccc3c(c2)OCO3)C1c1ccccn1 (stereo unspecified)	none
Cn1c(-c2ccc3c(c2)OCO3)cnc1NCc1ccccc1	VCAM1 TNFa pot 51 | VCAM1 pot conf inactive
Cn1c(Cn2nnc3ccccc32)nnc1SCC(=O)c1ccc(F)cc1	none
COc1ccc(CCN2C(=O)C(O)=C(C(=O)c3ccco3)C2c2cccs2)cc1OC (stereo unspecified)	none
Cc1ccc(CC2(O)CC(C)N(C)CC2C)c(C)c1 (stereo unspecified)	none
CCOC(=O)Cc1csc(/C(=N/O)C(N)=O)n1	none
CCOC(=O)CNC(=O)CSc1nc2sc(C)c(C)c2c(=O)n1C	none
c1cncc(-c2nc(-c3ccc4c(c3)OCO4)cs2)c1	none
COC(=O)Cn1cc(C(=O)C2CC2)c2ccccc21	VCAM1 TNFa pot 54 | VCAM1 pot conf inactive
CC(CC(=O)Nc1cc([N+](=O)[O-])ccc1Cl)c1ccccc1 (stereo unspecified)	VCAM1 TNFa pot 53 | VCAM1 pot conf inactive
CCCCC(=O)Nc1ccccc1C(=O)N1CCOCC1	none
Cc1ccc(S(=O)(=O)NC(=O)Nc2cc(C)ccc2F)cc1	none
COc1cccc(CN2C(=O)CN(C3CCCCC3)C(=O)C2c2ccc(F)cc2)c1 (stereo unspecified)	none
C=CCNc1sc(C(=O)c2ccccc2)c(N)c1C#N	none
Cc1ccc(S(=O)(=O)N2CC3(C)CN(S(=O)(=O)c4ccc(C)cc4)CC(C)(C2)C3=O)cc1	none
COC(=O)CSC1=C(C#N)C(c2ccc(F)cc2)CC(=O)N1 (stereo unspecified)	VCAM1 TNFa pot 32 | VCAM1 pot conf inactive
COC(=O)c1ccc(C2C(C(C)=O)=C(O)C(=O)N2CCO)cc1 (stereo unspecified)	none
COC(=O)c1c(NC(=O)CSc2nnc(-c3cccnc3)n2Cc2ccco2)sc(C)c1C	none
CC(NC(=O)C1CCCN(C(=O)N(C)C)C1)c1ccccc1 (stereo unspecified)	VCAM1 TNFa pot 66 | VCAM1 pot conf inactive
CCOC(=O)c1ccc(NC(=O)CSc2nnc(C3CCCCC3)n2C)cc1	none
CC1N(O)C(C)(C)C(c2ccccc2)=[N+]1[O-] (stereo unspecified)	none
CCCN1C(=O)SC(CC(=O)Nc2ccc(C)cc2)C1=O (stereo unspecified)	none
CCc1cccc(OCCCCN(CC)CC)c1	none
COc1ccc(CN(C(=O)CNC(=O)c2ccco2)C(C(=O)NC2CCCC2)c2ccco2)cc1 (stereo unspecified)	none
Cn1c(/C=N/n2cnnc2)nc2ccccc21	VCAM1 TNFa pot inconclusive | VCAM1 pot conf inactive
COC(=O)COc1ccc(S(=O)(=O)Nc2ccc(NC(C)=O)cc2)cc1C	none
CN1CCN(c2ccccc2NC(=O)c2ccc(OCc3ccccc3)cc2)CC1	none
Cn1c(Sc2ccc(C(F)(F)F)cc2[N+](=O)[O-])nnc1-c1ccccc1	none
CC(=O)c1cc(C#N)c(SCc2ccccc2C#N)nc1C	none
CCOc1ccccc1C(=O)N1CCC(n2nnc3cc(C(F)(F)F)ccc32)CC1	none
CCOC(=O)c1cc(C)n(CCc2ccccc2)c1C	none
O=C(Nc1nc(-c2ccc(Cl)s2)cs1)c1ccncc1	none
N/C(=N\OC(=O)c1ccc(Br)cc1)c1ccccc1	VCAM1 TNFa pot 58 | VCAM1 pot conf inactive
CCCCNC(=O)CN(c1cccc(Br)c1)S(C)(=O)=O	none
Cc1ccc(S(=O)(=O)NCC(c2ccccc2)N2CCN(CCC#N)CC2)cc1 (stereo unspecified)	none
Cc1cc(SCC(N)=O)nc(SCC(=O)c2ccccc2)n1	none
CC1CCC2(CC1)N=C(N)Nc1nc3ccccc3n12 (stereo unspecified)	none
Cc1cccc(/C(N)=N/OC(=O)c2ccco2)c1	none
Cc1cc(C)n(-c2ccc(C(=O)Oc3ccc4c(c3)OCO4)cc2)n1	none
CN(CC(=O)Nc1nc2ccccc2s1)S(=O)(=O)c1ccccc1	none
COc1ccccc1NC(=S)NC(=O)CC(C)C	none
O=S(=O)(Nc1cc(Cl)ccc1N1CCCCC1)c1cccs1	none
N#Cc1ccccc1CSc1nc(N2CCCCC2)nc(N2CCCCC2)n1	none
O=C1C=C(O)CC(c2ccc(Cl)cc2)C1 (stereo unspecified)	none
CCCCCCCC1CC(CSc2ncn[nH]2)OC1=O (stereo unspecified)	VCAM1 TNFa pot 89 | VCAM1 pot conf inactive
O=C(Cn1cc(C(=O)c2ccco2)c2ccccc21)NCc1ccco1	none
O=C(COC(=O)C1=COCCO1)NCCCc1ccccc1	none
CCCCOc1ccc(NC(=O)CSc2nnnn2C)cc1	none
CCOC(=O)c1cnn(-c2ccccc2)c1-n1cccc1C(=O)C(=O)Nc1ccc(F)cc1	none
O=C(C1CCN(S(=O)(=O)N2CCCC2)CC1)N1CCCCC1	none
Cc1cccc(-c2nc(CSCC(=O)N3CCN(c4ccccn4)CC3)c(C)o2)c1	none
CCN1C(=O)C2C(C1=O)N1C(c3ccccc3)C3C(=O)N(CC)C(=O)C3N1C2c1ccccc1 (stereo unspecified)	none
c1ccc(COc2ccc(OCCCCN3CCCCC3)cc2)cc1	VCAM1 TNFa pot 38 | VCAM1 pot conf inactive
Cc1cccc(Cn2c(C(=O)OC(C)C)cc3c2ccn3C)c1	none
COc1ccccc1C(=O)N/C(=C/c1ccc(Br)cc1)C(=O)NCC(=O)O	none
O=C(CN1CCOCC1)Nc1ccc(OCc2ccccc2)cc1	none
CSc1nc(C)cc(SCC(=O)Nc2ccccc2)n1	VCAM1 TNFa pot 56 | VCAM1 pot conf inactive
CCn1c(SCc2nc(-c3cccs3)no2)nnc1-c1c[nH]c2ccccc12	none
CCOC(=O)c1cc(C#N)c(N2CCCC2)nc1-c1ccccc1	none
O=C(c1ccccc1-c1nc(-c2ccc(Cl)cc2)no1)N1CCCC1	none
CN(C)S(=O)(=O)N(CCN1CCOCC1)Cc1ccccc1F	VCAM1 TNFa pot 45 | VCAM1 pot conf inactive
CCOc1ccc(CC(=O)Nc2c(C(=O)Nc3ccccc3)oc3ccccc23)cc1OCC	none
COc1ccc(OCC(=O)N2CC3(C)CC2CC(C)(C)C3)cc1 (stereo unspecified)	none
COc1ccccc1NC(=O)Cc1noc(CSc2nnc(C)s2)n1	none
Cc1cc(C)c(C#N)c(=N)o1	none
O=C(CSc1nnc(Cc2cccs2)n1-c1ccccc1)NCc1ccc2c(c1)OCO2	none
CCC(C)[C@H](NC(=O)NC1CCCc2ccccc21)C(=O)O (stereo partly specified)	none
CCCCn1c(SCC(=O)c2ccc3c(c2)OCCO3)nnc1-c1ccco1	none
Cc1ccc(NC(=O)C2CCN(S(=O)(=O)c3c(C)[nH]c(=O)[nH]c3=O)CC2)cc1	none
